An excerpt weighted towards active compounds, which were near 2.3% of everything screened.
PDI inh: inhibitors of human PDI, primary screen, biochemical, turbidity, single point, plate reader | PDI insulin aggregation turbidity, A650, 90 min | actives 0.052% (n = 350,000) | Protein disulfide-isomerase (Homo sapiens), P07237 | inhibition, % at 10 µM;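 active = mean inhibition across replicates of 30% or more, whatever share of single replicates reach that level; inconclusive = mean inhibition below 30% while every single replicate reaches 30%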
Target sequence (P07237 whole entry, looked up): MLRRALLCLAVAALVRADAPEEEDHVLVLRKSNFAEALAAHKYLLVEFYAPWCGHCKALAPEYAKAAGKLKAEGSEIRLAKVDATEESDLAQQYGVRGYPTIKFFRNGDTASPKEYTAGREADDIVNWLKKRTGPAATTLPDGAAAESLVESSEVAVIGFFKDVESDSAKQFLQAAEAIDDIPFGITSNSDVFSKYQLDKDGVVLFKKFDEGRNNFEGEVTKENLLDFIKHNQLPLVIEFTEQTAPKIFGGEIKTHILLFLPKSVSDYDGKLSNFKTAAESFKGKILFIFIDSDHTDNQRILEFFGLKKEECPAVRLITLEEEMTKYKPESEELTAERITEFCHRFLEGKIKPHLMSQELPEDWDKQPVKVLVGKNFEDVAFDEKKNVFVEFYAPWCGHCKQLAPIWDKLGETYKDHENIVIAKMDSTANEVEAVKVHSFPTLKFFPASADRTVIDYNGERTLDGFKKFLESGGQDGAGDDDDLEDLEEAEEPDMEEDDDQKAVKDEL
SIRT5 inh: SIRT5 desuccinylase inhibitors, primary screen, biochemical, fluorescence imaging, single point, set 5; NAD-dependent protein deacylase sirtuin-5, mitochondrial (Homo sapiens), Q9NXA8; inhibition, % at 15 µM; Purified SirT5, succinyl-peptide AMC, trypsin-coupled fluorescence; actives 1.1% (n = 330,000); AID 652115, 2013; in the data active = inhibition above about 15%; inconclusive = no clear call, values can overlap the other calls
Rtt109 Vps75: inhibitors of C. albicans Rtt109/Vps75 HAT, primary screen, biochemical, ThioGlo CoA-SH fluorescence, plate reader | actives 0.16% (n = 330,000) | AID 540336, 2011 | inhibition, % at 34.9 µM | Histone acetyltransferase RTT109 (Candida albicans (strain SC5314 / ATCC MYA-2876)), … | purified Rtt109/Vps75, 4 h;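 active = inhibition of at least 50% in every replicate; inconclusive = best replicate reaches 50% inhibition but some replicates fall short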
ERp5 inh: inhibitors of ERp5-driven insulin aggregation, primary screen, biochemical, turbidity, absorbance 650 nm, single point. Protein disulfide-isomerase A6 (Homo sapiens), Q15084. 90 min. inhibition, % at 9.99 µM. actives 0.05% (n = 350,000). AID 651711, 2012;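 active = mean replicate inhibition above about 25%, with every replicate also reaching it, limit read from the data, passing the limit was not always enough; inconclusive = only one of those two criteria met; inactive = neither criterion met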
DENV2 CPE rescue: inhibitors of DENV2 cytopathic effect, primary screen, cell-based, plate reader, single concentration; actives 1.7% (n = 350,000); DENV2-infected cells, cytopathic effect rescue; AID 651640, 2012; CPE inhibition, % at 9.99 µM; in the data active = CPE inhibition above about 20%, passing the limit was not always enough; inconclusive = no clear call, values can overlap the other calls; tested in BHK-21 cells
Numbers stand for hits; - = inactive; ? = inconclusive; . = no result given.

SMILES	PDI inh	SIRT5 inh	Rtt109 Vps75	ERp5 inh	DENV2 CPE rescue
CCN(CC)C(=O)c1ccc(/C=C/c2c[nH]c3ccccc23)[n+](C)c1	-	.	-	.	.
Nc1c(C(=O)c2ccccc2)oc2ccc([N+](=O)[O-])cc12	-	-	55	-	-
COc1ccc([Si](C)(C)[C@H]2[C@H](CCn3cc([C@H](O)c4ccccc4)nn3)O[C@@]3(C(=O)N(Cc4cccc(N5CCOC5=O)c4)c4ccccc43)[C@@H]2C)cc1	.	23	.	-	-
COc1ccc(NC(=O)N(C)C[C@H]2Oc3ccc(NS(=O)(=O)c4c(C)noc4C)cc3C(=O)N([C@@H](C)CO)C[C@H]2C)cc1	.	-	.	-	-
Cc1cccc(N2C(=O)C3CCC(c4ccccc4)CC3C2=O)c1 (configuration not stated)	-	-	-	-	-
Cc1ccc(S(=O)(=O)Nc2ccc3c(c2)C(=O)N([C@@H](C)CO)C[C@H](C)[C@H](CN(C)S(=O)(=O)c2ccccc2)OCCCC[C@H](C)O3)cc1	.	-	.	-	-
Cc1ccc(S(=O)(=O)N2CCN(C(=O)COC(=O)Cc3ccc(Cl)cc3)CC2)c(C)c1	-	-	-	-	25
CCCCN1C(=O)C(CC(=O)NCC2CCCCC2)CC(C(=O)N(C)C)=C1C (configuration not stated)	-	-	.	-	-
C[C@H]1CCCCO[C@@H](CN(C)S(=O)(=O)c2ccccc2)[C@@H](C)CN([C@@H](C)CO)C(=O)c2cc(NS(=O)(=O)c3ccc(F)cc3)ccc2O1	.	-	.	-	-
CCN(CC)c1ccc(N=Cc2ccc([N+](=O)[O-])o2)cc1	-	15.4	-	-	-
Cc1ccccc1S(=O)(=O)N(C)C[C@@H]1OCc2ccccc2-c2ccccc2C(=O)N([C@@H](C)CO)C[C@@H]1C	.	-	.	-	-
C[C@H](CO)N1C[C@H](C)[C@H](CN(C)Cc2ccc(C(=O)Nc3ccccc3N)cc2)Oc2ccc(NS(=O)(=O)c3ccc(Cl)cc3)cc2C1=O	.	.	.	-	-
O=C(NCC[C@H]1CC[C@H](NS(=O)(=O)c2ccc(Cl)cc2)[C@@H](CO)O1)Nc1ccc(F)cc1	.	-	.	-	-
Cn1cncc1C#Cc1c(C=O)n(C)c2ccccc12	-	-	-	-	-
CCOC(=O)C(NC(C)=O)(Nc1ccc(S(=O)(=O)Nc2ncccn2)cc1)C(F)(F)F (configuration not stated)	-	19	.	-	-
CC(C)N(C[C@@H]1[C@H](c2ccccc2)[C@@H](CO)N1S(C)(=O)=O)C(=O)CN(C)C	.	-	.	-	55
O=C(Nc1cccc(S(=O)(=O)N2CCOCC2)c1)C1CC1	-	23.0	-	.	-
CC(C)NC(=O)N1[C@H](CO)[C@@H](c2ccccc2)C12CN(C(=O)Cc1cccnc1)C2	.	-	.	-	31.4
COc1ccc(C(CNS(=O)(=O)c2ccc(NC(C)=O)c(OC)c2)N2CCCC2)cc1 (configuration not stated)	-	-	-	-	36
CCc1ccc(OCC(=O)Nc2ncn[nH]2)cc1	-	-	-	-	-
COCCNC(=O)c1onc(CSc2cccc(OC)c2)c1C(=O)NCCOC	-	22	-	-	-
N#Cc1ccc(-c2ccc([C@@H]3[C@@H](CO)N4CCCCN(S(=O)(=O)c5ccccc5)C[C@H]34)cc2)cc1	.	-	.	-	-
N#Cc1ccccc1COC(=O)CCCC1=NS(=O)(=O)c2ccccc2N1	-	32	-	-	-
Cc1ccc(S(=O)(=O)Nc2ccc3c(c2)C(=O)N([C@@H](C)CO)C[C@@H](C)[C@H](CN(C)S(=O)(=O)c2ccc(Cl)cc2)OCCCC[C@@H](C)O3)cc1	.	.	.	.	83
O=C(Nc1cccc(S(=O)(=O)N2CCOCC2)c1)C1CCCC1	-	-	-	-	-
SMILES	PDI inh	SIRT5 inh	Rtt109 Vps75	ERp5 inh	DENV2 CPE rescue
COc1ccccc1NC(=O)N[C@@H]1C=C[C@H](CC(=O)N[C@@H](C)c2ccccc2)O[C@H]1CO	.	-	.	-	66
Cc1nc2ccccc2c(=O)n1-c1ccc(NS(=O)(=O)c2ccccc2)cc1	-	-	-	-	68
O=C(C[C@@H]1C=C[C@H](NC(=O)C2CC2)[C@@H](CO)O1)Nc1nccs1	.	-	.	-	-
Cc1ccccc1-c1ccc([C@H]2[C@@H](CO)N3CCCCN(C(=O)Nc4cccc(F)c4)C[C@@H]23)cc1	.	-	.	-	-
Cn1c(=O)c2nc(Cl)c(-c3ccccc3)nc2n(C)c1=O	-	.	-	-	55
O=C(c1cnccn1)N1CC(=O)N2[C@H](CO)[C@H](c3ccc(C#CCc4ccccc4)cc3)[C@@H]2C1	.	-	.	-	-
CC1(C)CC2CC(C)(CN2C(=O)c2ccc([N+](=O)[O-])cc2)C1 (configuration not stated)	-	21	-	-	-
CCOC(=O)Cn1c(=O)cc(C)c2ccccc21	-	-	-	-	-
CCCNC(=O)N1C[C@@H]2N[C@H](C1)C2c1ccc(-c2cccc(OC)c2)cc1 (some centres not stated)	.	-	.	-	-
CC(c1ccccc1)n1c(Br)nc2c1c(=O)[nH]c(=O)n2C (configuration not stated)	-	-	-	-	-
C[C@@H](C(=O)NCCc1ccccc1)N1C(=O)N2CCc3c([nH]c4ccccc34)[C@@]2(C)C1=O	.	-	-	-	36.7
COC(=O)C[C@H]1CC[C@H]2[C@H](COc3ccc(NC(=O)c4cccc(Cl)c4)cc3C(=O)N2C)O1	.	-	.	-	?
COc1cc(C(C)=O)ccc1OCc1cn(CC(=O)c2ccc(O)cc2)nn1	-	21	-	-	-
Cc1ccc(S(=O)(=O)Nc2ccc3c(c2)CC(=O)N([C@H](C)CO)C[C@H](C)[C@@H](CN(C)Cc2ccc(-c4ccccc4)cc2)O3)cc1	.	-	.	-	-
COc1ccc(-c2ccc3c(c2)[C@@H]2C[C@H](N(C)C(=O)C(C)(C)C)[C@H]([C@H](C)O)C(=O)N2CC3)cc1	-	-	-	-	129
CC1(C)CC(NC(=O)C2CCC(=O)N(C3CC3)C2)CC(C)(C)C1 (configuration not stated)	-	36	-	-	-
CCCNC(=O)N(C)C[C@H]1Oc2ncc(C#CC3CC3)cc2C(=O)N([C@H](C)CO)C[C@@H]1C	.	-	.	-	-
